# Test results: PubChem BioAssay (Tox21)
# Several values for one entry are separate records, joined by “and”; a condition that tells them apart may be missing. Equal entries are not always repeated. Results filed as inconclusive are left out. Activity calls are given as the source filed them. Calls follow the shape of the dose curve; as a rule, active = well fitted inhibition curve with a large enough effect in the repeat runs; inconclusive = weak or mixed curves; inactive = no such curve, though single readings can be large or run the other way.
# Biological target: Androgen receptor (Homo sapiens) (UniProt P10275)
# Experiment: qHTS assay to identify small molecule antagonists of the androgen receptor (AR) signaling pathway using the MDA cell line in the presence of 0.5 nM R1881 (AID 1259243); also: nearly all actives have a fitted effect of over 50% in size
# Details: MDA-kb2 MMTV-luciferase, R1881 0.5 nM, 16 h; series mostly up to 92.4 µM; activity, negative = inhibition: at the top concentration
# From the text: U.S. Tox21 Program National Center for Advancing Translational Sciences [NCATS] NIH Chemical Genomics Center [NCGC] U.S. Environmental Protection Agency [EPA] National Institutes of Environmental Health Sciences [NIEHS] National Toxicology Program [NTP] U.S. Food and Drug Administration [FDA] Tox21 Assay Overview: Androgen receptor (AR) is an important member of the nuclear receptor family. Its signaling plays a critical role in AR-dependent prostate cancer and other androgen related diseases. Considerable attention has been given in the past decades to develop methods to study and screen for the environmental chemicals that have the potential to interfere with metabolic homeostasis, reproduction, developmental and behavioral functions. Therefore AR binding assay for screening androgen antagonists can be used to identify potential endocrine disruptors. MDA-kb2 cells (from ATCC, deposited by Wilson et al.) were used to screen for AR inhibitors against Tox21 compound libraries. These cells are human breast carcinoma cells that were stably transfected with a luciferase reporter gene under control of the MMTV promoter that contains response elements for both androgen receptor (AR) and glucocorticoid receptor (GR). The current screening for identification of AR inhibitors against Tox21 libraries used lower concentration (0.5 nM) of R1881 as a stimulator.
# Tox21 Assay Protocol Summary: MDA-kb2 cells (cells cultured without CO2) were dispensed at 3,000 cells/well in 4 uL of culture medium into white wall/solid-bottom 1536-well plates (Corning Life Sciences, Corning, NY) using a Multidrop Combi (ThermoFisher Scientific, Waltham, MA) dispenser. After the assay plates were incubated at a 37C and 0% CO2 for 5 hr, 23 nL of compounds dissolved in DMSO, positive controls or DMSO only was transferred to the assay plate by a Pintool station (Kalypsys, San Diego, CA). The transfer of compounds was followed by the addition of 1 uL of 0.5 nM (final concentration) agonist (R1881)/culture medium using a Flying Reagent Dispenser (FRD, Aurora Discovery, San Diego, CA). The plates were incubated at 37C and 0% CO2 for 16 hr. For luciferase reporter gene assay, 4 uL of ONE-Glo reagent (Promega Corporation, Madison, WI) was added to each well using the FRD and after 30 min incubation at room temperature luminescence intensity was measured using ViewLux plate reader (PerkinElmer, Shelton, CT).
# % is scaled to controls: 0 for no effect and ±100 for the full control effect; potency is read from the fitted curve at half-maximal effect.
# Chain of Androgen receptor (Homo sapiens) (P10275 whole entry, looked up): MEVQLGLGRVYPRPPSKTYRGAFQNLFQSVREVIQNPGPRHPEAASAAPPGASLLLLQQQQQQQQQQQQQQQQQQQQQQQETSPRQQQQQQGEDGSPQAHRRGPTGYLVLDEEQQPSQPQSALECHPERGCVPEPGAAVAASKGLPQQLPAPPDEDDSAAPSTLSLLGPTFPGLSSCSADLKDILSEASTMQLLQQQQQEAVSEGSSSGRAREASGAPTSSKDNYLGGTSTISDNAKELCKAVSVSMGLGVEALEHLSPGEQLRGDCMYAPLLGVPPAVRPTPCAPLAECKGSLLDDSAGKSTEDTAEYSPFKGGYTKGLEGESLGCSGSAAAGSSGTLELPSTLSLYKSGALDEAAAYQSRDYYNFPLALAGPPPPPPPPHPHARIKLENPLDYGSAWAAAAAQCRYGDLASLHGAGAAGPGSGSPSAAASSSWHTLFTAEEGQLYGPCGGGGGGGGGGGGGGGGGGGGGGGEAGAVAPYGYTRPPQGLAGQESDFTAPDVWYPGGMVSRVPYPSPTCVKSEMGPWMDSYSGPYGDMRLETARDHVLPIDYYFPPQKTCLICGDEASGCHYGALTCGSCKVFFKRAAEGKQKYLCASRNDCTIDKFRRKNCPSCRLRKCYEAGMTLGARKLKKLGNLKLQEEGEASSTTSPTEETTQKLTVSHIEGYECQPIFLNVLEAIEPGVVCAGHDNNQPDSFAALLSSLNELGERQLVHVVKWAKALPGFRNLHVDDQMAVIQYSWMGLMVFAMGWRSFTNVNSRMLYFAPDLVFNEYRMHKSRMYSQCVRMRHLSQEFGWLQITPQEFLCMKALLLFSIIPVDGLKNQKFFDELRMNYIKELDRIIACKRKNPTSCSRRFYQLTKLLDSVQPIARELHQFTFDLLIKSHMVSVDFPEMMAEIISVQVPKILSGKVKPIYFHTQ
Compound,Potency,"activity, negative = inhibition"
CC(=O)[O][Pb]([c]1ccccc1)([c]1ccccc1)[c]1ccccc1,0.969 µM (active),–
CCOP(=S)(OCC)Oc1cc(C)nc(N(CC)CC)n1,34.4 µM (active),–
Cc1ccccc1OP(=O)(Oc1ccccc1C)Oc1ccccc1C,48.8 µM (active),–
S=C=Nc1ccccc1,–,-21% (inactive)
CN(C)C(=S)SSC(=S)N(C)C,107 nM (active) and 172 nM (active) and 188 nM (active),–
Cc1ccc([N+](=O)[O-])[c]2c1[O][Hg]2,2.37 µM (active),–
C=CC(=O)[O][Sn]([CH2]CCC)([CH2]CCC)[CH2]CCC,0.545 µM (active),–
CC(C)=CC1C(C(=O)OC(C#N)c2cccc(Oc3ccccc3)c2)C1(C)C (stereo not given),–,3.73% (inactive)
O=[N+]([O-])C(Br)Br,–,-6.37% (inactive)
CCOC(=O)Cc1ccccc1,–,1.92% (inactive)
CC(Cc1ccccc1)N(C)Cc1ccco1 (stereo not given),–,-0.522% [at 42.5 µM] (inactive)
C[C@@H]1CC2=CC(=O)CC[C@@H]2[C@H]2CC[C@@]3(C)[C@@H](CC[C@]3(C)O)[C@@H]21,–,14.1% [at 42.5 µM] (inactive)
BrCCCBr,–,22.6% (inactive)
COc1ccc2c(c1OC)C(=O)O[C@@H]2[C@H]1c2cc3c(cc2CCN1C)OCO3,–,-0.738% (inactive)
N#CC(C#N)=NNc1cccc(Cl)c1,1.54 µM (active),–
O=C(NC(=O)c1ccccc1Cl)Nc1ccc(OC(F)(F)F)cc1,–,4.08% (inactive)
Cc1nn(-c2cc(NS(C)(=O)=O)c(Cl)cc2Cl)c(=O)n1C(F)F,–,15.3% (inactive)
CCNS(=O)(=O)C(F)(F)C(F)(F)C(F)(F)C(F)(F)C(F)(F)C(F)(F)C(F)(F)C(F)(F)F,–,-0.232% (inactive)
Fc1ccc(C(OCCN2CCN(CCCc3ccccc3)CC2)c2ccc(F)cc2)cc1,8.41 µM (active),–
ClC1(Cl)C2(Cl)C3(Cl)C4(Cl)C(Cl)(Cl)C5(Cl)C3(Cl)C1(Cl)C5(Cl)C24Cl (stereo not given),–,9.12% (inactive)

Compound,Potency,"activity, negative = inhibition"
O=NN(CCO)CCO,–,0.889% (inactive)
O=c1[nH]c(Cl)c(Cl)cc1Cl,–,15.6% (inactive)
C[C@]12CC[C@H]3[C@@H](CCC4=CC(=O)CC[C@@H]43)[C@@H]1CC[C@@H]2OC(=O)CCc1ccco1,–,68.7% [at 42.5 µM] (inactive)
Cc1ccc(C)c2ccccc12,–,23% (inactive)
N#Cc1c2ccccc2cc2ccccc12,10.8 µM (active),–
CC#C[C@]1(O)CC[C@H]2[C@@H]3C[C@H](C)C4=CC(=O)CC[C@]4(C)[C@H]3CC[C@@]21C,–,260% [at 42.5 µM] (inactive)
CCOP(=O)(OCC)Oc1nc(Cl)c(Cl)cc1Cl,–,16.8% (inactive)
O=c1[nH]c2cc(Cl)ccc2n1C1CCNCC1,–,17.3% [at 42.5 µM] (inactive)
COc1ccc(Cc2nccc3cc(OC)c(OC)cc23)cc1OC,6.68 µM (active),–
[Cl][Hg][c]1ccccc1,2.43 µM (active),–
O=S1OCC2C(CO1)C1(Cl)C(Cl)=C(Cl)C2(Cl)C1(Cl)Cl (stereo not given),48.6 µM (active) and 54.4 µM (active),–
CC1=C2C[C@H]3[C@@H](CC=C4C[C@@H](O)CC[C@@]43C)[C@@H]2CC[C@]12O[C@@H]1C[C@H](C)CN[C@H]1[C@H]2C,–,-11.6% [at 42.5 µM] (inactive)
Nc1ccc(Cl)cc1C(=O)c1ccccc1F,10.6 µM (active),–
CC(C)NCC(O)c1ccccc1Cl (stereo not given),–,8.52% [at 42.5 µM] (inactive)
O=C(CCCCl)c1ccc(F)cc1,–,15.6% [at 42.5 µM] (inactive)
N#Cc1sc2c(=O)c3ccccc3c(=O)c=2sc1C#N,4.86 µM (active),–
[O]=[Cr](=[O])([OH])[O][Cr](=[O])(=[O])[OH],30.9 µM (active) and 54.4 µM (active),–
CCCCCCCc1ccc(O)cc1,27.3 µM (active),–
O=C1C(Cl)=C(Cl)C(=O)C(Cl)=C1Cl,27.2 µM (active) and 24.3 µM (active),–
C[C@H]1[C@H](c2ccc(Cl)cc2)SC(=O)N1C(=O)NC1CCCCC1,48.6 µM (active),–
